rTrxR1 inhibitor: qHTS Assay for Inhibitors of Mammalian Selenoprotein Thioredoxin Reductase 1 (TrxR1): qHTS; Thioredoxin reductase 1, cytoplasmic (Rattus norvegicus), O89049; recombinant rTrxR1, NADPH fluorescence consumption, selenite substrate; Potency, µM (series often up to 114 µM), for inactives: top-dose activity change, negative = inhibition, actives largely listed as inhibitors; hit rate 1% among 390,000; also: % is scaled to controls: 0 for no effect and ±100 for the full control effect; nearly all actives have a fitted effect of over 65% in size
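Rat TrxR1 (90 nM in the dispensed reagent) was pre-reduced with 400 uM NADPH for 5 min at room temperature, then incubated with compound for 15 min. After 400 uM selenite was added, NADPH fluorescence (Ex 340/Em 450 nm) was followed for 8 min.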
TrxR1 substrate: qHTS Assay for Substrates of Mammalian Selenoprotein Thioredoxin Reductase 1 (TrxR1): qHTS. AID 588456, 2011. Thioredoxin reductase 1, cytoplasmic (Rattus norvegicus), O89049. hit rate 0.01% among 390,000. Potency, µM (titrated, usually from 114 µM), for the others: at the top dose activity change, negative = substrate turnover. purified TrxR1 substrate turnover, NADPH consumption readout; also: % is scaled to controls: 0 for no effect and ±100 for the full control effect; nearly all actives have a fitted effect of over 50% in size
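Rat TrxR1, dispensed at 90 nM, was prereduced with 400 uM NADPH (final) for 5 min at ~22 deg C, then incubated with compound 15 min before 400 uM selenite. A first-read NADPH fluorescence drop versus no-compound background flagged substrates.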
GLP-1R inv ag: qHTS of GLP-1 Receptor Inverse Agonists (Inhibition Mode); HEK293 GLP-1R CRE-luciferase, luminescence, 24 h; GLP-1R form is constitutively active; Potency, µM (doses to about 38.3 µM), without a hit: top-dose activity change, negative = inhibition, usual class: inhibitors; AID 624417, 2012; hit rate 1.6% among 410,000; also: % is scaled to controls: 0 for no effect and ±100 for the full control effect; nearly all actives have a fitted effect of over 55% in size
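Seeding at 200 cells/uL, 12 h culture, 24 hr compound treatment, then luciferase reagent and a luminescence read; cells are HEK293 stably expressing a constitutively active GLP-1R plus cAMP-responsive luciferase.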
HEK293 tox: qHTS of GLP-1 Receptor Inverse Agonists: Cytotox Screen. HEK293 cAMP-luciferase reporter cells, luminescence, 24 h. Potency, µM (series often up to 38.3 µM), without a hit: at the top dose activity change, negative = inhibition, usual class: inhibitors. hit rate 0.13% among 410,000;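 also: loss of luciferase light is scored as toxicity; % is scaled to controls: 0 for no effect and ±100 for the full control effect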
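Luminescence readout: signal drop marks cytotoxicity. Plated cells grew 12 h at 37 °C, 5% CO2, received 23 nL compound for 24 h, then got luciferase reagent, read after 12 min at RT.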
GLP1R ag: qHTS of GLP-1 Receptor Agonists; Potency, µM (top dose mostly 45.6 µM), inactives show at the highest dose activation, hits mostly activators; hit rate 0.007% among 380,000; HEK293 GLP-1R CRE-luciferase, luminescence, 4-6 h; cells express a hypersensitive GLP-1R form; also: % of control where 0% means no effect
IDH1 R132H inh: qHTS for Inhibitors of mutant isocitrate dehydrogenase 1 (IDH1): qHTS. Potency, µM (titrated, usually from 76.6 µM), for inactives: at the top dose activity change, negative = inhibition, hits mostly inhibitors. IDH1-R132H enzyme, NADPH consumption, diaphorase/resazurin fluorescence. hit rate 0.093% among 390,000. Isocitrate dehydrogenase [NADP] cytoplasmic (Homo sapiens), O75874; also: % is scaled to controls: 0 for no effect and ±100 for the full control effect; nearly all actives have a fitted effect of over 65% in size
Target sequence (O75874 whole entry R132H, stated change not applied): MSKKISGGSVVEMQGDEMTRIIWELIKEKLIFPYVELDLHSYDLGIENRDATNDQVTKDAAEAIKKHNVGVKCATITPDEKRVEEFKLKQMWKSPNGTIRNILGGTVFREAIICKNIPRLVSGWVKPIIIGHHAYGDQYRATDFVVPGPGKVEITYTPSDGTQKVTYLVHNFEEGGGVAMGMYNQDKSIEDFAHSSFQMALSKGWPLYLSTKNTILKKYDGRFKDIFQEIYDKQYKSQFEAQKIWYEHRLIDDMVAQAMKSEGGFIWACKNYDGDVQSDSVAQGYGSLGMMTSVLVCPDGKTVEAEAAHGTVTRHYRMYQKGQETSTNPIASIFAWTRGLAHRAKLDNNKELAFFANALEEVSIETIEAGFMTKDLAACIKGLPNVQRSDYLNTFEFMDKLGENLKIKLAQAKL
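IDH1-R132H (0.5 ug/mL) preincubated 30 min with compound, then NADPH (0.016 mM) and alpha-KG (2 mM) added; 80 min at RT, pH 7.5. Remaining NADPH coupled via diaphorase/resazurin to fluorescence (540/590 nm); concentration-response curves normalized to no-enzyme control.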
* = called active by the depositor; i = inactive; ? = inconclusive; . = no result shown; [ ] = remark or other dose. Shown are actives, neighbours in structure and some others; about 2.7% of the full set was active somewhere. Calls follow the shape of the dose curve; as a rule, active = well fitted curve in the direction sought with a large enough effect; inconclusive = small, poorly fitted or top-dose-only effect, or another doubt; inactive = no such curve, though single readings can be large; an effect the other way counts as inactive or inconclusive. Potency is read from the fitted curve at half-maximal effect.

SMILES | rTrxR1 inhibitor | TrxR1 substrate | GLP-1R inv ag | HEK293 tox | GLP1R ag | IDH1 R132H inh
C[C@H](CO)N1C[C@H](C)[C@@H](CN(C)S(=O)(=O)c2cccs2)Oc2ccc(NC(=O)Nc3ccc(C(F)(F)F)cc3)cc2C1=O | 4% | -10% | 8.9µM* | ? | -1% | 3%
Cc1ccccc1-n1c(/C=C/c2ccc(N(C)C)cc2)nc2ccccc2c1=O | 9% | -10% | 8.9µM* | i | . | -10%
O=C(CC12CC3CC(CC(C3)C1)C2)N/N=C/c1ccc([N+](=O)[O-])o1 | 40µM* | 2% | ? | ? | 1% | 10%
CN(C)c1ccc(/C=C2/C(=O)NC(=O)N(CCc3ccc(F)cc3)C2=O)cc1 | ? | -7% | 14% | 3% | -3% | -3%
Cc1ccc(NS(=O)(=O)c2c(F)cc(F)c(Cl)c2F)cc1S(=O)(=O)N1CCOCC1 | 18%[57.1 µM] | -1%[57.1 µM] | ? | 10% | 4% | 4%
O=C1NC(=S)NC(=O)C1=Cc1ccc(OCC(=O)N2CCCC2)cc1 | 5.6µM* | -3% | 16% | -7% | -3% | 21%
CN(Cc1ccccc1)C(=O)CN1CCCC1=O | 16% | 0% | 11% | 3% | -5% | -1%
Cc1ccc(C2(c3ccc(C)cc3)CC2C(=O)Nc2ccc([N+](=O)[O-])cc2O)cc1 (stereo not drawn) | -2% | -6% | 4µM* | ? | -39% | 21%
COc1ccc(N2CCN(CCCNC(=O)c3cnn(-c4ccc(F)cc4)c3-n3cccc3)CC2)cc1 | -13% | -9% | ? | 6% | -10% | -6%
O=C1NC(=O)N(Cc2ccco2)C(=O)/C1=C/C=C/c1ccco1 | 35µM* | -4% | ? | -24% | 2% | -7%
CCN(CC)CCN(C(=O)CCS(=O)(=O)c1ccccc1)c1nc2c(C)cc(C)cc2s1 | ? | -3% | ? | ? | -4% | 1%
CCOc1cc(/C=C2\C(=O)NC(=O)N(CCc3ccc(F)cc3)C2=O)ccc1O | 11µM* | -5% | 14% | -3% | -3% | -3%
Cc1ccc(C(=O)C2CN(C)CC2C(=O)c2ccc(C)cc2)cc1 (stereo not drawn) | -25% | -8% | ? | -2% | 5% | 6%
CCC(C)[C@H]1CN=C(N)N1CCc1cc(C(F)(F)F)cc(C(F)(F)F)c1 (stereo partly drawn) | 11%[57.1 µM] | -2%[57.1 µM] | ? | ? | 2% | 8%
CCOC(=O)c1cc(-c2ccc(F)cc2)n(CC(=O)Nc2nccs2)c1C | 6% | -7% | ? | ? | 1% | -21%
Cc1ccc(S(=O)(=O)N(CC(=O)NCCSc2ccc(Cl)cc2)c2ccccc2C)cc1 | 5% | -5% | 11µM* | -3% | . | 13%
COc1ccc(/C=N/NC(=O)COc2ccccc2-c2ccccc2)cc1 | 0% | -6% | ? | ? | 1% | -1%
O=C(Nc1ccc(Cl)c(C(F)(F)F)c1)NC1CC2CCCC(C1)N2Cc1ccccc1 (stereo not drawn) | 3%[57.1 µM] | 0%[57.1 µM] | 2.5µM* | ? | -6% | -10%
c1cc2c(cc1C1CCCCC1)c1c3n2CCCNC3CCC1 (stereo not drawn) | -9% | 0% | 4µM* | ? | -22% | 9%
C[C@]12CC[C@@H](O)CC1=CCC1C2CC[C@@]2(C)C1CC[C@@H]2N (stereo partly drawn) | 19%[57.1 µM] | 11%[57.1 µM] | 11µM* | -14% | 8% | 13%
CNCCC(Oc1ccc(C(F)(F)F)cc1)c1ccccc1 (stereo not drawn) | 16%[57.1 µM] | 6%[57.1 µM] | ? | -11% | 30% | -5%
COc1ccc(C2NCc3ccc4c(c3-n3cccc32)OCO4)cc1O (stereo not drawn) | 4%[57.1 µM] | -6%[57.1 µM] | ? | ? | 3% | 14%
Cc1cccc(NP(=O)(Oc2ccccc2)Oc2ccccc2)c1C | 15%[57.1 µM] | -17%[57.1 µM] | 10µM* | -13% | 5% | 0%
COC(=O)c1cn(Cc2ccc(F)cc2)c2ccccc12 | . | . | 11µM* | 2% | 16% | 7%
O=C(O)c1cn(Cc2ccccc2)nc1-c1ccccc1 | 17% | -1% | 9% | 3% | 4% | 18%
SMILES | rTrxR1 inhibitor | TrxR1 substrate | GLP-1R inv ag | HEK293 tox | GLP1R ag | IDH1 R132H inh
Cc1nc2cc(C(F)(F)F)ccc2n1C1CCN(Cc2nnnn2Cc2cccs2)CC1 | 30%[57.1 µM] | 24%[57.1 µM] | ? | -7% | 4% | -11%
C=CCNc1nc(NCc2ccc(N(C)C)cc2)c2sc(-c3ccccc3)cc2n1 | . | . | ? | ? | -4% | .
CCCCn1c(SCC(=O)Nc2cc(C(F)(F)F)cc(C(F)(F)F)c2)nnc1C(CC)N(C)C (stereo not drawn) | -10% | -20% | ? | ? | 10% | 6%
COc1cccc(OP(=O)(Nc2ccccc2)Oc2cccc(OC)c2)c1 | 24% | -5% | 10µM* | ? | 7% | -6%
Cc1ccc(C(=O)C2CN3CCC2CC3)cc1 (stereo not drawn) | 10% | 4% | 7.1µM* | -10% | 2% | 4%
Cn1cccc1/C=C1\C(=O)NC(=O)N(Cc2ccco2)C1=O | -27% | -2% | 16% | -16% | -2% | 1%
CC1CCC(NC(=O)CN2CCN(S(=O)(=O)c3ccc(Br)s3)CC2)CC1 (stereo not drawn) | . | . | 10µM* | ? | -1% | 2%
CCOP(=O)(OCC)/C(C#N)=C/c1cc(OC)ccc1OC | -4%[2.29 µM] | -3%[57.1 µM] | 1% | 44% | -1% | -12%
CC(C)C[C@H]1C(=O)N2CCC[C@H]2[C@]2(O)O[C@](NC(=O)[C@@H]3C=C4c5cccc6[nH]cc(c56)C[C@H]4N(C)C3)(C(C)C)C(=O)N12 | 16µM* | 22% | 6% | 15% | -5% | 11%
CCCCCC1CC(CC#CCN2CCOCC2)C(=O)O1 (stereo not drawn) | 45µM* | -3% | 4% | 1% | 2% | 8%
Cc1[nH]c2ccccc2c1C(=O)C(=O)N1c2ccccc2CC1C (stereo not drawn) | 6% | -3% | ? | ? | 1% | 7%
CSc1ncc(/C=C2/C(=O)NC(=O)N(C)C2=O)cn1 | 14µM* | 0% | -11% | -13% | -11% | 3%
CN(c1ccc(C(=O)NCCSCc2c(F)cccc2Cl)cc1)S(C)(=O)=O | 7% | -4% | ? | ? | 0% | 0%

Screening results as filed in PubChem BioAssay.
